{"source": "PubChem BioAssay (Tox21)", "note": "Inconclusive results are not listed. The source made the active and inactive calls. The call rests on the fitted dose curve; in most records, active means well fitted cell-killing curve with a large enough effect in the repeat runs; inconclusive means weak or mixed curves, or effect the other way; inactive means no such curve, though single readings can be large or run the other way. Non-standard residues stand in square brackets, D forms with d. Residues, ends and D or L forms follow the SMILES beside them. *: point of attachment. Sta = CC(C)C[C@H](N)[C@@H](O)CC(=O)O; Isovaleryl = CC(C)CC(=O)*"}
{"experiment": "Caspase-3/7 induction in CHO-K1 cells by small molecules, qHTS cell viability counter screen (AID 1346979); further: on the % scale 0 is the no-effect control and ±100 the full control effect; nearly all actives have a fitted effect of over 35% in size", "conditions": "CellTiter-Fluor fluorescence, 17 h; series mostly up to 92.4 µM; activity change, negative = cytotoxicity: at the top concentration", "description": "National Center for Advancing Translational Sciences [NCATS]\nNIH Chemical Genomics Center [NCGC]\nU.S. Environmental Protection Agency [EPA]\nNational Institutes of Environmental Health Sciences [NIEHS]\nNational Toxicology Program [NTP]\nU.S. Food and Drug Administration [FDA]\nApoptosis is a process of programmed cell death and plays a central role in the development of multicellular organisms. It is a highly regulated process and induces cell death by activating caspases, which are the members of cysteine aspartic acid-specific protease (caspase) family. Caspases involved in apoptosis are classified by their mechanism of action as initiator caspases (caspase-2, -8, -9 and -10) and executioner caspases (caspase-3, -6, and -7). Inhibition of apoptosis results in number of cancers, autoimmune diseases, inflammatory diseases and viral infection. To identify small molecule compounds that induce apoptosis, a homogeneous, luminescent Caspase-Glo 3/7 assay was used. Wild type CHO-K1 cells were used to screen Tox21 libraries for identifying caspase-3/7 activity inducers. Also cytotoxicity of the compounds was tested in parallel by measuring the cell viability using CellTiter-Fluor assay system in the same wells.\nTox21 Assay Protocol Summary:\nCHO-K1 cells were dispensed at 1,500 per well in 5uL of culture medium into white solid bottom 1536-well plates (Corning Life Sciences, Corning, NY) using a Multidrop Combi (Thermo Scientific, Waltham, MA) dispenser. The assay plates were incubated at 37 C and 5% CO2 for 5hr, and then 23nL of compounds dissolved in DMSO and positive control were transferred using a Pintool station (Wako, San Diego, CA). The assay plates were incubated at 37C and 5% CO2 for 17hr. For cytotoxicity read, after 16hr incubation at 37C, 1uL CellTiter-Fluor reagent (Promega Corporation, Madison, WI) was added to each well of the assay plates using Flying Reagent Dispenser (FRD, Aurora Discovery, San Diego, CA). After 1hr incubation at 37C and 5% CO2, the fluorescence signal was quantified using a ViewLux plate reader (PerkinElmer, Shelton, CT)."}
{"compound": "Cc1ccc(O)c(C(=O)c2ccccc2)c1", "activity change, negative = cytotoxicity": "3.31% (inactive)"}
{"compound": "Cc1nnc(C(=O)NC(C)(C)c2nc(C(=O)NCc3ccc(F)cc3)c(O)c(=O)n2C)o1", "activity change, negative = cytotoxicity": "1.82% [at 42.5 µM] (inactive)"}
{"compound": "C/C=C(\\C)C(=O)OC/C=C(\\C)CCC=C(C)C", "activity change, negative = cytotoxicity": "-2.05% (inactive)"}
{"compound": "NNC(=O)CCCCC(=O)NN", "activity change, negative = cytotoxicity": "-1.73% (inactive)"}
{"compound": "O=S(=O)(O)c1cc(I)c(O)c2ncccc12", "activity change, negative = cytotoxicity": "-2.15% [at 42.5 µM] (inactive)"}
{"compound": "COCCCOc1cc(C[C@@H](C[C@H](N)[C@@H](O)C[C@H](C(=O)NCC(C)(C)C(N)=O)C(C)C)C(C)C)ccc1OC", "activity change, negative = cytotoxicity": "9.09% [at 42.5 µM] (inactive)"}
{"compound": "COc1cc(OC)cc(OC)c1", "activity change, negative = cytotoxicity": "11.2% [at 42.5 µM] (inactive)"}
{"compound": "CCCCCCCCCCCCCCCC/C=C/C1CC(=O)OC1=O", "note": "(stereo not given)", "activity change, negative = cytotoxicity": "-2.21% [at 42.5 µM] (inactive)"}
{"compound": "CCOc1ccccc1OCCN[C@H](C)Cc1ccc(OC)c(S(N)(=O)=O)c1", "activity change, negative = cytotoxicity": "6.87% [at 42.5 µM] (inactive)"}
{"compound": "CCc1ccc(CC)cc1", "activity change, negative = cytotoxicity": "8.57% (inactive)"}
{"compound": "CC(C)(Sc1cc(C(C)(C)C)c(O)c(C(C)(C)C)c1)Sc1cc(C(C)(C)C)c(O)c(C(C)(C)C)c1", "activity change, negative = cytotoxicity": "7.74% [at 42.5 µM] (inactive)"}
{"compound": "Clc1cc(Cl)c(Cl)c(Cl)c1Cl", "activity change, negative = cytotoxicity": "4.46% (inactive)"}
{"compound": "CC(C)(C)C(=O)CC(=O)C(C)(C)C", "activity change, negative = cytotoxicity": "10.9% (inactive)"}
{"compound": "COc1cc(C(=O)NC2CCCNC2)cc(OC)c1OC", "note": "(stereo not given)", "activity change, negative = cytotoxicity": "4.28% [at 42.5 µM] (inactive)"}
{"compound": "CN(C)CCCN(C)C", "activity change, negative = cytotoxicity": "2.18% [at 8.39 µM] (inactive)"}
{"compound": "N=C(N)N1CCc2ccccc2C1", "activity change, negative = cytotoxicity": "6.67% [at 8.39 µM] (inactive)"}
{"compound": "CCCc1ncc(C(=O)O)s1", "activity change, negative = cytotoxicity": "2.78% [at 42.5 µM] (inactive)"}
{"compound": "C=C(C)C(=O)OCCCC", "activity change, negative = cytotoxicity": "4.37% (inactive)"}
{"compound": "CC(C)CC(=O)N[C@H](C(=O)N[C@H](C(=O)N[C@@H](CC(C)C)[C@@H](O)CC(=O)N[C@@H](C)C(=O)N[C@@H](CC(C)C)[C@@H](O)CC(=O)O)C(C)C)C(C)C", "note": "(Isovaleryl-VV[Sta]A[Sta]-OH)", "activity change, negative = cytotoxicity": "6.01% [at 42.5 µM] (inactive)"}
{"compound": "COc1cnc(NS(=O)(=O)c2ccc(N)cc2)nc1", "activity change, negative = cytotoxicity": "8.31% [at 42.5 µM] (inactive)"}
{"compound": "O=Cc1ccccc1S(=O)(=O)O", "activity change, negative = cytotoxicity": "4.4% (inactive)"}
{"compound": "CCCC(=O)C(CC)Sc1ccoc1C", "note": "(stereo not given)", "activity change, negative = cytotoxicity": "-2.05% (inactive)"}
{"compound": "CC(CN1CC(=O)NC(=O)C1)N1CC(=O)NC(=O)C1", "note": "(stereo not given)", "activity change, negative = cytotoxicity": "-8.51% (inactive)"}
{"compound": "CC(C)(O)c1ccc(C(C)(C)O)cc1", "activity change, negative = cytotoxicity": "1.33% (inactive)"}
{"compound": "Clc1ccc2c(c1)Nc1ccccc1S2", "activity change, negative = cytotoxicity": "1.63% [at 42.5 µM] (inactive)"}
{"compound": "OCCC(F)(F)C(F)(F)C(F)(F)C(F)(F)C(F)(F)C(F)(F)F", "activity change, negative = cytotoxicity": "4.99% (inactive)"}
{"compound": "BrCCOc1ccccc1", "activity change, negative = cytotoxicity": "9.37% (inactive)"}
{"compound": "CC(O)C(CO)C(C)O", "note": "(stereo not given)", "activity change, negative = cytotoxicity": "8.28% (inactive)"}
{"compound": "O=C1Nc2ccccc2C1=O", "activity change, negative = cytotoxicity": "2.36% (inactive)"}
{"compound": "CC[N+](C)(CC)CC", "activity change, negative = cytotoxicity": "-0.454% (inactive)"}
{"compound": "COC(=O)c1cc(Cl)c(NC(C)=O)cc1OC", "activity change, negative = cytotoxicity": "10.5% [at 42.5 µM] (inactive)"}
{"compound": "CC(C)(C)C(=O)CCc1ccc(Cl)cc1", "activity change, negative = cytotoxicity": "1.86% (inactive)"}
{"compound": "CCO/C=C1\\N=C(c2ccccc2)OC1=O", "activity change, negative = cytotoxicity": "-16.9% (inactive)"}
{"compound": "N[C@H]1C(O)O[C@H](CO)[C@@H](O)[C@@H]1O", "note": "(stereo not given in full)", "activity change, negative = cytotoxicity": "0.531% [at 42.5 µM] (inactive)"}
{"compound": "CCCCCCCCCCCC(C)=O", "activity change, negative = cytotoxicity": "5% (inactive)"}
{"compound": "C=COCCCCO", "activity change, negative = cytotoxicity": "-6.88% (inactive)"}
{"compound": "O=c1[nH]c(=O)c2cn[nH]c2[nH]1", "activity change, negative = cytotoxicity": "1.61% (inactive)"}
{"compound": "N=C(N)N", "activity change, negative = cytotoxicity": "1.21% [at 42.5 µM] (inactive)"}
{"compound": "CNC(C)=O", "activity change, negative = cytotoxicity": "7.13% (inactive)"}
{"compound": "C=C(C)C(=O)OCCOC1CC2CC1C1C=CCC21", "note": "(stereo not given)", "activity change, negative = cytotoxicity": "4.16% (inactive)"}
